Data: the supplement of paper PMC4466140

biological target: AgAbp1; assay: SPOT peptide array binding signal intensity (averaged, normalized) (arbitrary units (background-subtracted, floor 0; scale differs between SH3 domains)); higher = stronger binding of the SH3 domain to the peptide
Procedure, shortened: (§1)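 To measure binding, SH3 domains from four yeast species were fused to GST, expressed in E. coli BL21(DE3) and purified on glutathione Sepharose. Each domain was incubated at 10 μg/ml overnight at 4°C on cellulose membranes with synthetic 15-mer peptides whose cysteines were replaced by serines. Anti-GST antibody, an HRP anti-mouse secondary and luminol were used for detection, and images were quantified with Genespotter. Reported binding signal is normalized, background-subtracted spot intensity averaged over replicates, in arbitrary units that differ between domains.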

Binder | SPOT peptide array binding signal intensity
PIVPSSPAPPLPLSG | ≤ 0
ISPPASPPPEFDFSK | ≤ 0

biological target: AgBbc1; assay: as above
Procedure, shortened: as §1

Binder | SPOT peptide array binding signal intensity
PIVPSSPAPPLPLSG | ≤ 0
ISPPASPPPEFDFSK | ≤ 0

biological target: AgBem1-D1; assay: as above
Procedure, shortened: as §1

Binder | SPOT peptide array binding signal intensity
PIVPSSPAPPLPLSG | ≤ 0
ISPPASPPPEFDFSK | ≤ 0

biological target: AgBzz1-D1; assay: as above
Procedure, shortened: as §1

Binder | SPOT peptide array binding signal intensity
PIVPSSPAPPLPLSG | ≤ 0
ISPPASPPPEFDFSK | ≤ 0

biological target: AgBzz1-D2; assay: as above
Procedure, shortened: as §1

Binder | SPOT peptide array binding signal intensity
PIVPSSPAPPLPLSG | ≤ 0
ISPPASPPPEFDFSK | 22.5

biological target: AgCyk3; assay: as above
Procedure, shortened: as §1

Binder | SPOT peptide array binding signal intensity
PIVPSSPAPPLPLSG | ≤ 0
ISPPASPPPEFDFSK | ≤ 0

biological target: AgFus1; assay: as above
Procedure, shortened: as §1

Binder | SPOT peptide array binding signal intensity
PIVPSSPAPPLPLSG | ≤ 0
ISPPASPPPEFDFSK | 4

biological target: AgHof1; assay: as above
Procedure, shortened: as §1

Binder | SPOT peptide array binding signal intensity
PIVPSSPAPPLPLSG | ≤ 0
ISPPASPPPEFDFSK | ≤ 0

biological target: AgHse1; assay: as above
Procedure, shortened: as §1

Binder | SPOT peptide array binding signal intensity
PIVPSSPAPPLPLSG | 13.5
ISPPASPPPEFDFSK | 27.5

biological target: AgLsb1; assay: as above
Procedure, shortened: as §1

Binder | SPOT peptide array binding signal intensity
PIVPSSPAPPLPLSG | ≤ 0
ISPPASPPPEFDFSK | ≤ 0

biological target: AgLsb4; assay: as above
Procedure, shortened: as §1

Binder | SPOT peptide array binding signal intensity
PIVPSSPAPPLPLSG | ≤ 0
ISPPASPPPEFDFSK | ≤ 0

biological target: AgMyo5; assay: as above
Procedure, shortened: as §1

Binder | SPOT peptide array binding signal intensity
PIVPSSPAPPLPLSG | 3230
ISPPASPPPEFDFSK | 781

biological target: AgNbp2; assay: as above
Procedure, shortened: as §1

Binder | SPOT peptide array binding signal intensity
PIVPSSPAPPLPLSG | ≤ 0
ISPPASPPPEFDFSK | ≤ 0

biological target: AgRvs167; assay: as above
Procedure, shortened: as §1

Binder | SPOT peptide array binding signal intensity
PIVPSSPAPPLPLSG | ≤ 0
ISPPASPPPEFDFSK | 0.333

biological target: AgSho1; assay: as above
Procedure, shortened: as §1

Binder | SPOT peptide array binding signal intensity
PIVPSSPAPPLPLSG | ≤ 0
ISPPASPPPEFDFSK | ≤ 0

biological target: AgSla1-D1-D2; assay: as above
Procedure, shortened: as §1

Binder | SPOT peptide array binding signal intensity
PIVPSSPAPPLPLSG | 7
ISPPASPPPEFDFSK | 5

biological target: AgSla1-D3; assay: as above
Procedure, shortened: as §1

Binder | SPOT peptide array binding signal intensity
PIVPSSPAPPLPLSG | ≤ 0
ISPPASPPPEFDFSK | ≤ 0

biological target: CaAbp1-D1; assay: as above
Procedure, shortened: as §1

Binder | SPOT peptide array binding signal intensity
PIVPSSPAPPLPLSG | ≤ 0
ISPPASPPPEFDFSK | ≤ 0

biological target: CaAbp1-D2; assay: as above
Procedure, shortened: as §1

Binder | SPOT peptide array binding signal intensity
PIVPSSPAPPLPLSG | ≤ 0
ISPPASPPPEFDFSK | 1.5

biological target: CaBbc1; assay: as above
Procedure, shortened: as §1

Binder | SPOT peptide array binding signal intensity
PIVPSSPAPPLPLSG | ≤ 0
ISPPASPPPEFDFSK | ≤ 0

biological target: CaBem1-D1; assay: as above
Procedure, shortened: as §1

Binder | SPOT peptide array binding signal intensity
PIVPSSPAPPLPLSG | ≤ 0
ISPPASPPPEFDFSK | ≤ 0

biological target: CaBzz1-D1; assay: as above
Procedure, shortened: as §1

Binder | SPOT peptide array binding signal intensity
PIVPSSPAPPLPLSG | 19
ISPPASPPPEFDFSK | ≤ 0

biological target: CaBzz1-D2; assay: as above
Procedure, shortened: as §1

Binder | SPOT peptide array binding signal intensity
PIVPSSPAPPLPLSG | 11.2
ISPPASPPPEFDFSK | 14.5

biological target: CaCyk3; assay: as above
Procedure, shortened: as §1

Binder | SPOT peptide array binding signal intensity
PIVPSSPAPPLPLSG | ≤ 0
ISPPASPPPEFDFSK | ≤ 0

biological target: CaFus1; assay: as above
Procedure, shortened: as §1

Binder | SPOT peptide array binding signal intensity
PIVPSSPAPPLPLSG | 14.5
ISPPASPPPEFDFSK | ≤ 0

biological target: CaHof1; assay: as above
Procedure, shortened: as §1

Binder | SPOT peptide array binding signal intensity
PIVPSSPAPPLPLSG | ≤ 0
ISPPASPPPEFDFSK | 1

biological target: CaHse1; assay: as above
Procedure, shortened: as §1

Binder | SPOT peptide array binding signal intensity
PIVPSSPAPPLPLSG | ≤ 0
ISPPASPPPEFDFSK | 1

biological target: CaLsb1; assay: as above
Procedure, shortened: as §1

Binder | SPOT peptide array binding signal intensity
PIVPSSPAPPLPLSG | ≤ 0
ISPPASPPPEFDFSK | ≤ 0

biological target: CaLsb4; assay: as above
Procedure, shortened: as §1

Binder | SPOT peptide array binding signal intensity
PIVPSSPAPPLPLSG | ≤ 0
ISPPASPPPEFDFSK | ≤ 0

biological target: CaMyo5; assay: as above
Procedure, shortened: as §1

Binder | SPOT peptide array binding signal intensity
PIVPSSPAPPLPLSG | 611
ISPPASPPPEFDFSK | 40

biological target: CaNbp2; assay: as above
Procedure, shortened: as §1

Binder | SPOT peptide array binding signal intensity
ISPPASPPPEFDFSK | ≤ 0

biological target: CaRvs167; assay: as above
Procedure, shortened: as §1

Binder | SPOT peptide array binding signal intensity
ISPPASPPPEFDFSK | 0.833

biological target: CaRvs167-3; assay: as above
Procedure, shortened: as §1

Binder | SPOT peptide array binding signal intensity
ISPPASPPPEFDFSK | ≤ 0

biological target: CaSho1; assay: as above
Procedure, shortened: as §1

Binder | SPOT peptide array binding signal intensity
ISPPASPPPEFDFSK | ≤ 0

biological target: CaSla1-D1-D2; assay: as above
Procedure, shortened: as §1

Binder | SPOT peptide array binding signal intensity
ISPPASPPPEFDFSK | ≤ 0

biological target: CaSla1-D3; assay: as above
Procedure, shortened: as §1

Binder | SPOT peptide array binding signal intensity
ISPPASPPPEFDFSK | 1.5

biological target: ScAbp1; assay: as above
Procedure, shortened: as §1

Binder | SPOT peptide array binding signal intensity
ISPPASPPPEFDFSK | ≤ 0

biological target: ScBbc1; assay: as above
Procedure, shortened: as §1

Binder | SPOT peptide array binding signal intensity
ISPPASPPPEFDFSK | ≤ 0

biological target: ScBem1-D1; assay: as above
Procedure, shortened: as §1

Binder | SPOT peptide array binding signal intensity
ISPPASPPPEFDFSK | ≤ 0

biological target: ScBzz1-D1; assay: as above
Procedure, shortened: as §1

Binder | SPOT peptide array binding signal intensity
ISPPASPPPEFDFSK | ≤ 0

biological target: ScBzz1-D2; assay: as above
Procedure, shortened: as §1

Binder | SPOT peptide array binding signal intensity
ISPPASPPPEFDFSK | ≤ 0

biological target: ScCyk3; assay: as above
Procedure, shortened: as §1

Binder | SPOT peptide array binding signal intensity
ISPPASPPPEFDFSK | ≤ 0

biological target: ScFus1; assay: as above
Procedure, shortened: as §1

Binder | SPOT peptide array binding signal intensity
ISPPASPPPEFDFSK | ≤ 0

biological target: ScHof1; assay: as above
Procedure, shortened: as §1

Binder | SPOT peptide array binding signal intensity
ISPPASPPPEFDFSK | ≤ 0

biological target: ScHse1; assay: as above
Procedure, shortened: as §1

Binder | SPOT peptide array binding signal intensity
ISPPASPPPEFDFSK | ≤ 0

biological target: ScLsb1; assay: as above
Procedure, shortened: as §1

Binder | SPOT peptide array binding signal intensity
ISPPASPPPEFDFSK | ≤ 0

biological target: ScLsb2; assay: as above
Procedure, shortened: as §1

Binder | SPOT peptide array binding signal intensity
ISPPASPPPEFDFSK | ≤ 0

biological target: ScLsb3; assay: as above
Procedure, shortened: as §1

Binder | SPOT peptide array binding signal intensity
ISPPASPPPEFDFSK | ≤ 0

biological target: ScLsb4; assay: as above
Procedure, shortened: as §1

Binder | SPOT peptide array binding signal intensity
ISPPASPPPEFDFSK | ≤ 0

biological target: ScMyo3; assay: as above
Procedure, shortened: as §1

Binder | SPOT peptide array binding signal intensity
ISPPASPPPEFDFSK | 1120

biological target: ScMyo5; assay: as above
Procedure, shortened: as §1

Binder | SPOT peptide array binding signal intensity
ISPPASPPPEFDFSK | 428

biological target: ScNbp2; assay: as above
Procedure, shortened: as §1

Binder | SPOT peptide array binding signal intensity
ISPPASPPPEFDFSK | ≤ 0

biological target: ScPex13; assay: as above
Procedure, shortened: as §1

Binder | SPOT peptide array binding signal intensity
ISPPASPPPEFDFSK | ≤ 0

biological target: ScRvs167; assay: as above
Procedure, shortened: as §1

Binder | SPOT peptide array binding signal intensity
ISPPASPPPEFDFSK | ≤ 0

biological target: ScSho1; assay: as above
Procedure, shortened: as §1

Binder | SPOT peptide array binding signal intensity
ISPPASPPPEFDFSK | ≤ 0

biological target: ScSla1-D1-D2; assay: as above
Procedure, shortened: as §1

Binder | SPOT peptide array binding signal intensity
ISPPASPPPEFDFSK | ≤ 0

biological target: ScSla1-D3; assay: as above
Procedure, shortened: as §1

Binder | SPOT peptide array binding signal intensity
ISPPASPPPEFDFSK | 3.5

biological target: SpAbp1-D1; assay: as above
Procedure, shortened: as §1

Binder | SPOT peptide array binding signal intensity
ISPPASPPPEFDFSK | ≤ 0

biological target: SpBbc1; assay: as above
Procedure, shortened: as §1

Binder | SPOT peptide array binding signal intensity
ISPPASPPPEFDFSK | 2.5

biological target: SpBzz1-D1; assay: as above
Procedure, shortened: as §1

Binder | SPOT peptide array binding signal intensity
ISPPASPPPEFDFSK | ≤ 0

biological target: SpBzz1-D2; assay: as above
Procedure, shortened: as §1

Binder | SPOT peptide array binding signal intensity
ISPPASPPPEFDFSK | 1

biological target: SpCyk3; assay: as above
Procedure, shortened: as §1

Binder | SPOT peptide array binding signal intensity
ISPPASPPPEFDFSK | ≤ 0

biological target: SpHof1; assay: as above
Procedure, shortened: as §1

Binder | SPOT peptide array binding signal intensity
ISPPASPPPEFDFSK | ≤ 0

biological target: SpHof1-2; assay: as above
Procedure, shortened: as §1

Binder | SPOT peptide array binding signal intensity
ISPPASPPPEFDFSK | 0.5

biological target: SpHof1-3; assay: as above
Procedure, shortened: as §1

Binder | SPOT peptide array binding signal intensity
ISPPASPPPEFDFSK | ≤ 0

biological target: SpHse1; assay: as above
Procedure, shortened: as §1

Binder | SPOT peptide array binding signal intensity
ISPPASPPPEFDFSK | 6

biological target: SpLsb1; assay: as above
Procedure, shortened: as §1

Binder | SPOT peptide array binding signal intensity
ISPPASPPPEFDFSK | ≤ 0

biological target: SpLsb4; assay: as above
Procedure, shortened: as §1

Binder | SPOT peptide array binding signal intensity
ISPPASPPPEFDFSK | ≤ 0

biological target: SpMyo1; assay: as above
Procedure, shortened: as §1

Binder | SPOT peptide array binding signal intensity
ISPPASPPPEFDFSK | 877

biological target: SpNbp2; assay: as above
Procedure, shortened: as §1

Binder | SPOT peptide array binding signal intensity
ISPPASPPPEFDFSK | ≤ 0

biological target: SpPex13; assay: as above
Procedure, shortened: as §1

Binder | SPOT peptide array binding signal intensity
ISPPASPPPEFDFSK | ≤ 0

biological target: SpRvs167; assay: as above
Procedure, shortened: as §1

Binder | SPOT peptide array binding signal intensity
ISPPASPPPEFDFSK | ≤ 0

biological target: SpSla1-D1-D2; assay: as above
Procedure, shortened: as §1

Binder | SPOT peptide array binding signal intensity
ISPPASPPPEFDFSK | 1

biological target: SpSla1-D3; assay: as above
Procedure, shortened: as §1

Binder | SPOT peptide array binding signal intensity
ISPPASPPPEFDFSK | 3
